Experimental data from PubChem BioAssay (NCI).
The panel holds about 83,000 compounds, 20% with a hit somewhere; the sample as a whole holds those more often.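 48-hour exposure, single concentration, 96-well plates; percent growth endpoint where 0 means no net growth. Active: below 10.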 A number with no mark means an inactive call. Active and inactive are the calls of the source.

Test system: MDA-MB-468 breast
Assay: NCI-60 one-dose screen, 48 h (100 = growth as untreated, 0 = no growth, -100 = all killed)
Conditions: 10 µM unless noted

Structure (SMILES) | growth
Nc1ccn(Cc2nnc(CCC(=O)c3nc4ccccc4[nH]3)o2)c(=O)n1 | 79%
COc1cc(N)c2ncccc2c1SC | 107%
CCCCOc1ccc(/C=N/NC(N)=S)cc1 | 66.5%
CCN(CC)CC(O)CNc1c2ccc(Cl)cc2nc2ccc(OC)cc12 (stereo not given) | -48.3% (active)
CC1(C)C2CC1C1(/C=N\Nc3ccccc3)C(C2)C(C#N)(C#N)C1(C#N)C#N (stereo not given) | 94.8%
NN1CCOC(c2ccccc2)C1 (stereo not given) | 113%
O=C1C(Cl)=C(Nc2cccc3cc4ccccc4nc23)C(=O)c2ccccc21 | 40.9%
O=C1/C(=C/c2ccccc2Cl)CCc2ccccc21 | 101%
CC(=O)N1N=C(c2ccc(Nc3nc(Nc4ccc(F)cc4)nc(Nc4ccc(Cl)cc4)n3)cc2)CC1c1ccc(N(C)C)cc1 (stereo not given) | 56.2%
COc1cc(C(=O)/C=C/c2c(Cl)nc3sccn23)cc(OC)c1OC | 60.1%
N#Cc1cccc(/C(N)=N/C(N)=N/c2nc3ccccc3s2)c1 | 18.7%
NNC(=O)c1ccc(C(=O)NN)cc1 | 102%
Nc1cc2ccncc2c2ccccc12 | 71.7%
CCNCCNc1cc(-c2ccc(C(F)(F)F)cc2)c(C#N)c2nc3cc(Cl)c(Cl)cc3n12 | -82% (active)
Cc1cc2nc3c4cc(O)ccc4n(CCN(C)C)c3nc2cc1C | -38.4% (active)
Cc1ccc(S(=O)(=O)N/N=C/c2cn(-c3ccc(F)cc3)nc2-c2ccc(S(C)(=O)=O)cc2)cc1 | 97%
COC(=O)/C=C/c1cc(OC(C)=O)c2c(c1)[C@@H](C(=O)OC)[C@H](c1ccc(OC(C)=O)c(OC(C)=O)c1)O2 | -1.27% (active)
C#CC(O)c1ccccc1 (stereo not given) | 110%
O=C1NC(=S)S/C1=C\N1N=C(c2ccc(Cl)cc2)CC1c1ccc(F)cc1 (stereo not given) | 92.3%
CCCCCCn1c(-c2ccc(C(=O)O/N=C(\N)c3ccc(OC)cc3)cc2)nc(-c2ccccc2)c1-c1ccccc1 | -6.91% (active)

Structure (SMILES) | growth
CC(C)(C)c1ccc(N2CSC(=S)N(c3ccc(C(C)(C)C)cc3)C2)cc1 | 111%
Cc1c(-c2ccccc2)[nH]c2ccccc12 | 88.1%
Cn1ccnc1C(=O)/C=C/c1ccc(CC(=O)NC2CCCCC2)cc1 | -6.65% (active)
Cc1ccc(C(=O)c2ccc(CC(=O)N/N=C/c3ccccc3O)n2C)cc1 | 81.1%
Nc1nonc1-c1nc2ccccc2n1Cc1ccc(F)cc1 | 23.6%
Cc1ccc(/C=C2\CN(C(=O)C(Cl)Cl)C/C(=C\c3ccc(C)cc3)C2=O)cc1 | -65.9% (active)
N=C(N)c1ccc(-c2ccc(-c3cc(Cl)cc(Cl)c3)s2)cc1 | -77.6% (active)
CC1(C)C2CC1C1(/C=N/NC(N)=S)C(C2)C(C#N)(C#N)C1(C#N)C#N (stereo not given) | 76.6%
COC(=O)[C@H](Cc1cn(C)cn1)NC(=O)[C@H](C)NC(=O)Nc1cc(C(F)(F)F)cc(C(F)(F)F)c1 | -82.8% [100 µM] (active)
COc1ccc2c(=O)c(OC)c(-c3cc(OC)c(OC)c(OC)c3)oc2c1 | 86.5%
O=[N+]([O-])c1cccc(N=Cc2ccccc2)c1 | 106%
CCN(CC)c1ccc2[nH]c3c(C(N)=O)cc(=O)c(=O)c=3oc2c1 | -38.4% (active)
CC1(O)CCC(Nc2cc(-c3ccc(C(F)(F)F)cc3)c(C#N)c3nc4ccccc4n23)CC1 (stereo not given) | 86.8%
CCn1c(SCC(=O)N/N=C(\C)c2ccc(Cl)cc2)nc2c1c(=O)n(C)c(=O)n2C | 96.6%
COc1cc(/C=N/NC(=O)Cn2c(-c3ccc(C)o3)nc3ccccc32)ccc1OCc1ccccc1 | 76.6%
NC(=O)SCC(=O)Nc1ccccc1-c1ccccc1 | 99.9%
Nc1nnc(C(=O)c2cnc3n(c2=O)CCCCC3)s1 | 90.4%
O=C1CCCN1C(O)CCN(Cc1ccccc1)Cc1ccc(Cl)cc1 (stereo not given) | 113%
Brc1ccc(-c2nn(-c3ccccc3)cc2-c2nn[nH]n2)s1 | 98.8%
O=C(NCCCNc1cc(-c2cn(-c3ccccc3)nc2-c2cccc(O)c2)ccn1)c1ccccc1 | -61% (active)
